# Data from the supplement of paper PMC7695840.
# Structures can show the parent of a compound that is named as a salt.
# Assays:
# [1] = tested on: Staphylococcus aureus MW2 delta-mecA (mecA-); test: normalized GFP fluorescence (growth of mecA- strain) (fraction of control range); higher = more growth of mecA- strain; details: compound concentration: 150 uM; cefoxitin: subinhibitory; fluorescent label: GFP
# Outline: (§1)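 A 1:1 mix of pre-induced S. aureus MW2 cells, DsRed-labeled with the gene and GFP-labeled without it, was grown in LB with a daily-set subinhibitory antibiotic dose on 150 μM compound (1.5% DMSO) in 1536-well plates, single replicate. Growth lasted 20 h at 37 °C, 90% humidity, without shaking, and DsRed (540/590) and GFP (485/520) were then read. Channels were scaled per plate to single-strain control medians, and plates with high untreated ratios and rows with DsRed/GFP >10 were removed.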
# [2] = tested on: Staphylococcus aureus MW2 (mecA+); test: normalized DsRed fluorescence (growth of mecA+ strain) (fraction of control range); higher = more growth of mecA+ strain; details: compound concentration: 150 uM; cefoxitin: subinhibitory; fluorescent label: DsRed
# Outline: as §1
SMILES,normalized GFP fluorescence [1],normalized DsRed fluorescence [2]
CCN1CCCC1CNC(=O)c1cc(S(N)(=O)=O)ccc1OC (stereo not drawn),0.362,0.764
CC1(C)O[C@@H]2C[C@H]3[C@@H]4CCC5=CC(=O)CC[C@]5(C)[C@@]4(F)[C@@H](O)C[C@]3(C)[C@]2(C(=O)CCl)O1,0.195,0.844
NS(=O)(=O)Cc1noc2ccccc12 [Zonisamide],0.595,0.893
CN1CCN(C(c2ccccc2)c2ccccc2)CC1,0.231,1.32
C[C@@H]1C[C@H]2[C@@H]3CCC4=CC(=O)C=C[C@]4(C)[C@@]3(F)[C@@H](O)C[C@]2(C)[C@@]1(O)C(=O)CO,0.309,0.687
CC12CCC(CC1=O)C2(C)C (stereo not drawn),0.212,1.15
CNC(=O)c1ccc(N2C(=S)N(c3ccc(C#N)c(C(F)(F)F)c3)C(=O)C2(C)C)cc1F [MDV3100 (Enzalutamide)],0.245,0.592
CC(CCc1ccccc1)NCC(O)c1ccc(O)c(C(N)=O)c1 (stereo not drawn),0.745,0.7
Clc1ccc(CCC(Cn2ccnc2)Sc2c(Cl)cccc2Cl)cc1 (stereo not drawn),-0.00294,0.01
CC(C)NCC(O)COc1cccc2[nH]ccc12 (stereo not drawn),0.242,1.01
COC(=O)C1=C(C)NC(C)=C(C(=O)OCCN2CCN(C(c3ccccc3)c3ccccc3)CC2)C1c1cccc([N+](=O)[O-])c1 (stereo not drawn),0.002,0.944
CNS(=O)(=O)Cc1ccc2[nH]cc(CCN(C)C)c2c1,0.345,0.758
CNC1(C)C2CCC(C2)C1(C)C (stereo not drawn),0.71,0.669
O[C@H]1[C@H](O)[C@@H](O)[C@H](O)[C@@H](O)[C@H]1O,0.236,0.698
C[C@]12CCC(=O)C=C1C=C[C@@H]1[C@@H]2CC[C@@]2(C)[C@H]1CC[C@@]21CCC(=O)O1,0.191,0.593
Cc1cc2nc3c(=O)[nH]c(=O)nc-3n(CC(O)C(O)C(O)COP(=O)(O)O)c2cc1C (stereo not drawn),0.933,0.535
Nc1nc2c(ncn2COC(CO)CO)c(=O)[nH]1,0.466,0.948
CN1CCN(C2=Nc3cc(Cl)ccc3Nc3ccccc32)CC1 [Clozapine (Clozaril)],0.0909,1.01
C[C@@H]1CCN(C(=O)CC#N)C[C@@H]1N(C)c1ncnc2[nH]ccc12,0.325,0.9
NS(=O)(=O)c1cc2c(cc1Cl)NC(C1CC3C=CC1C3)NS2(=O)=O (stereo not drawn),0.463,0.69
CN1CCOC(c2ccccc2)c2ccccc2C1 (stereo not drawn),0.242,0.81
CC(C(=O)O)c1ccc(-c2ccccc2)c(F)c1 (stereo not drawn),0.201,0.435
CN1CCC(OC(c2ccccc2)c2ccccc2)CC1,0.0847,1.1
N=C(N)N1CCc2ccccc2C1,0.353,0.808
CCCCc1nc(Cl)c(CO)n1Cc1ccc(-c2ccccc2-c2nnn[nH]2)cc1,0.297,0.864
CNS(=O)(=O)CCc1ccc2[nH]cc(C3CCN(C)CC3)c2c1 [Naratriptan HCl],0.395,0.662
Cc1cccc(C)c1OCC(=O)N[C@@H](Cc1ccccc1)[C@@H](O)C[C@H](Cc1ccccc1)NC(=O)[C@H](C(C)C)N1CCCNC1=O [Lopinavir (ABT-378)],0.126,0.671
CCOC(=O)O[C@]1(C(=O)COC(=O)CC)CC[C@H]2[C@@H]3CCC4=CC(=O)C=C[C@]4(C)[C@H]3[C@@H](O)C[C@@]21C,0.129,1.07
CCCC1O[C@@H]2C[C@H]3[C@@H]4CCC5=CC(=O)C=C[C@]5(C)[C@H]4[C@@H](O)C[C@]3(C)[C@]2(C(=O)CO)O1 (stereo partly drawn),0.226,1.12
